A selection: hits, their analogues and other compounds. The true share with any hit is near 4.1%.
beta cell repl = MIN6 beta-cell proliferation induction; MIN6 cells proliferation, ATPlite luminescence, 48 h; cells starved in 0.2% serum; 100% = growth in 10% serum; proliferation, % at 10 µM; actives 0.29% (n = 330,000); AID 2380;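 active = compounds whose signal lies at least 3.5 SD above the mean of all wells on their plate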;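 note: 0% = DMSO-treated cells in low-serum medium and 100% = 10% serum control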
GRIN3A LBD mod = modulators (binders) of human NR3A ligand-binding domain | actives 2.5% (n = 340,000) | Tm shift relative to glycine control, % at 25 µM | NR3A LBD differential scanning fluorimetry, Tm shift; 0% = protein alone, 100% = glycine-bound protein | AID 1259313;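 active = melting temperature shift of at least 10% of the positive control shift, at one fixed dose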
pCIP destab = lowers stability of the mouse p/CIP coactivator protein; F442A p/CIP-EGFP cells, EGFP fluorescence, 16 h; AID 1984; decrease of EGFP signal, % at 10 µM; actives 0.01% (n = 290,000);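 active = EGFP signal decrease of at least 30% at 10 µM or well 3 SD below plate mean, unless failing retest; inactive = the rest, including hits failing retest or dose response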
Target sequence (Q05BA5 1-1403): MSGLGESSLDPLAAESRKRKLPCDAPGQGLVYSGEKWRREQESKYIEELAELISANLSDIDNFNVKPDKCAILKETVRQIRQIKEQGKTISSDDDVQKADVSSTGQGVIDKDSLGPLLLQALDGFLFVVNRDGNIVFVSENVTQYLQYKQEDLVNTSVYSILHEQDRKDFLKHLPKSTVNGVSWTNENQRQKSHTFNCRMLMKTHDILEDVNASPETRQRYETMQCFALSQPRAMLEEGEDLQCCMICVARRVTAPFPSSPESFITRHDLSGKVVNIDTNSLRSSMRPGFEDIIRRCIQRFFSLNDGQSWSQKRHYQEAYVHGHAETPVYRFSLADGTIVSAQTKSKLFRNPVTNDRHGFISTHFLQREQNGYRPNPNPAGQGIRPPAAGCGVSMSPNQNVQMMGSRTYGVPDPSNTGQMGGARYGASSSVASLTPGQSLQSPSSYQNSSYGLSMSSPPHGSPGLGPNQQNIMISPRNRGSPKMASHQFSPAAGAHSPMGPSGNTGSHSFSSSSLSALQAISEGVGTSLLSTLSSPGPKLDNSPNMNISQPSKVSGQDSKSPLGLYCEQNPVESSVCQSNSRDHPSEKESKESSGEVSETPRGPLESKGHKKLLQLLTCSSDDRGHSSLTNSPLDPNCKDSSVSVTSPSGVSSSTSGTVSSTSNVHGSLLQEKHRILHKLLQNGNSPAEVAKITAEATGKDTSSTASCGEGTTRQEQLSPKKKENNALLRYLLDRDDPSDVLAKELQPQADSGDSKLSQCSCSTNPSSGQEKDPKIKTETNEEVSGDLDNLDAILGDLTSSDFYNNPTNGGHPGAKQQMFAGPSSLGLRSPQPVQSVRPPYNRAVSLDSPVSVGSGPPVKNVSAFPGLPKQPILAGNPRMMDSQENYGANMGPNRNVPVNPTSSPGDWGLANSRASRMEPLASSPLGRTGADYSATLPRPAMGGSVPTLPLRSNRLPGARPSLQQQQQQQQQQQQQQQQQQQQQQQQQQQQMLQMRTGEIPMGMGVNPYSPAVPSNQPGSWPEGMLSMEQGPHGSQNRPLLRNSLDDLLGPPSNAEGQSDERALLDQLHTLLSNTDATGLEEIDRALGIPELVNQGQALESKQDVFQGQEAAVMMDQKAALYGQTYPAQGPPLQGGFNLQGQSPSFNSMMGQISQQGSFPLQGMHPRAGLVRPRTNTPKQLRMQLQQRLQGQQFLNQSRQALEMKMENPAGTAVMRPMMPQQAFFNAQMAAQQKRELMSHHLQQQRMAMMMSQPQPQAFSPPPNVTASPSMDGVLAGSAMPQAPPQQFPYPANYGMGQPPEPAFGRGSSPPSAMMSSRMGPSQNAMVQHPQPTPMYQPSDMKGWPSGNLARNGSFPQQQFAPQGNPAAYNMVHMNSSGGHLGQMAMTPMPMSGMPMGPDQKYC
MPTP inh = permeability transition pore inhibition; AID 602449; isolated mouse mitochondria, Ca2+ swelling absorbance, 30 min; actives 1.4% (n = 360,000); inhibition, % at 10 µM;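 active = inhibition of 50% or more, scaled per plate between neutral and stimulator controls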;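 note: 0% = DMSO wells given calcium and 100% = 1 mM EGTA wells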
FAS TE block = blocks the thioesterase domain of human fatty acid synthase. P49327. inhibition, % at 15 µM. actives 0.67% (n = 360,000). recombinant FAS-TE, OMFH fluorogenic substrate, fluorescence endpoint;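 active = compounds whose normalised, plate-corrected inhibition of enzyme fluorescence in the single-dose primary screen is 50% or more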;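 note: 0% = DMSO with enzyme and 100% = substrate without enzyme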
MPTP counter = Rhodamine 123 counter-screen of mitochondrial pore hits | shares compounds with MPTP inh | isolated mitochondria, membrane potential, Rhodamine 123 fluorescence | inhibition, % at 10 µM | actives 78% (n = 5,000) | AID 624504; in the data active = inhibition above about 22%;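 note: 0% = DMSO vehicle and 100% = positive control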
MPTP swell DR = MPTP inhibition, dose response swelling confirmation | IC50, µM | isolated mitochondria swelling, absorbance | AID 651561 | shares compounds with MPTP inh | actives 58% (n = 780); in the data active = IC50 below about 20 µM
MPTP cs DR = active in counter-screen for permeability transition pore inhibitors. shares compounds with MPTP inh. isolated mitochondria counterscreen, fluorescence read-out. IC50, µM. actives 49% (n = 780). AID 651564; in the data active = IC50 below about 80 µM
Active calls of the source: *; i = inactive; / = not tested or not shown.

SMILES	beta cell repl	GRIN3A LBD mod	pCIP destab	MPTP inh	FAS TE block	MPTP counter	others
CC(C)c1cccc(-c2csc(C(C)(O)c3ccncc3)n2)c1 (stereo not given)	/	/	/	95.1*	9.7	89.2*
CSc1cccc(NC(=S)N2CCCN(Cc3ccccc3F)C2)c1	-4.6	-0.9	-7.1	69.3*	10.1	81.1*
COc1ccccc1NC(=O)c1c(Nc2ccccc2C)sc(C(=O)Nc2cccc(Cl)c2)c1N	-5.6	30.7*	2.1	87.4*	35.8	51.5*
Cn1c(=O)oc2cc(S(=O)(=O)N3CCC(C(=O)NCc4cccs4)CC3)ccc21	-2.8	-0.5	-12.8	-0.6	-1.8	/
COc1ccc(-c2nn(-c3ccccc3)cc2/C=N/N=C(N)N)cc1OC	0.0	-0.5	-2.6	89.4*	-11.9	-30.7
CCOC(=O)c1ccc(NC(=O)c2nc[nH]c2C(=O)N[C@@H](C)CO)cc1	/	/	/	-0.5	-2.6	/
N#C/C(=C(/O)C(Cl)c1ccccc1)c1nc2ccccc2s1 (stereo not given)	-1.7	0.4	-11.5	55.4*	-5.5	73.5*
Cc1ccc(OCc2ccc(C(=O)N3CCOCC3)cc2)cc1C	-1.0	-1.3	-2.4	-1.2	-3.2	/
CCCCc1c(Cc2ccccc2)ncn1CCc1ccccc1OC	/	/	/	85.0*	12.5	114.0*
N#C/C(=C(/O)c1cc2ccccc2o1)c1nc2ccccc2s1	-6.2	-1.4	-14.4	97.6*	0.5	77.6*
Cc1nc(Oc2ccc(S(=O)(=O)N3CCOCC3)cc2Cl)c2c3c(sc2n1)CCCC3	-2.4	-4.4	-6.4	0.2	19.0	/
COc1ccc(Nc2nc(C)cc(C)c2C#N)cc1	-2.9	-0.1	-6.1	-2.2	-8.8	/
Cc1ccc(Sc2ccc(NC(=O)CCl)cc2)cc1C	-6.1	-4.9	-6.7	51.8*	41.2	20.7*
CC(=O)Nc1ccc(C(=O)OCC(=O)Nc2ccc(S(=O)(=O)N3CCOCC3)cc2)cc1	-2.2	0.2	/	-1.9	-5.6	/
CCN(CC)c1ccc(/C=N/N=C(c2ccccc2)c2ccccc2)c(O)c1	-4.3	0.7	-4.5	5.1	25.0	/
O=C1Nc2ccccc2-n2nnnc2C1N1CCc2ccccc2C1 (stereo not given)	/	/	/	3.0	/	/
O=c1[nH]nc(Cc2ccc(-c3cccc(Cl)c3)o2)c2ccccc12	-2.7	-16.1	-0.1	83.6*	1.7	83.1*
Cc1cccnc1CNC(=O)C1CCC(=O)N(CCc2cccc(F)c2)C1 (stereo not given)	4.3	-3.0	-2.1	-2.5	-2.8	/
CCCn1c(=N)n(CCOc2ccc(OC)cc2)c2ccccc21	0.6	-0.7	-1.8	54.0*	-4.1	5.4	MPTP swell DR=8.82*;MPTP cs DR=22.7*
C/C(=N\Nc1cccc([N+](=O)[O-])c1)c1cc(F)ccc1O	-6.3	10.4*	-15.2	85.4*	31.6	65.4*
Cc1cc(Cl)cc(Cl)c1CNc1c([N+](=O)[O-])c(=O)oc2ccccc12	0.0	-7.0	-15.8	90.3*	26.2	96.0*
CN1CCCC(C(=O)Nc2cccc(Cl)c2)CC1 (stereo not given)	/	/	/	-0.8	-1.4	/
COc1cc(NC(=S)Nc2ccc(Br)cc2Cl)c(OC)cc1Cl	0.0	-1.7	-2.6	90.1*	10.3	89.2*
Cc1ccc(NC(=O)c2cc(-c3cccc(O)c3)on2)cc1C	-4.2	3.8	-5.0	104.7*	15.6	20.4*
NS(=O)(=O)c1cnccc1Oc1cccc(Cl)c1	-5.5	3.6	/	0.4	-3.8	/
SMILES	beta cell repl	GRIN3A LBD mod	pCIP destab	MPTP inh	FAS TE block	MPTP counter	others
COC(=O)[C@@]12C[C@@H](CC(=O)NCCc3ccccc3OC)C(=O)N(Cc3ccc4c(c3)OCO4)C1=CCC(C)(C)C2	/	/	/	-2.3	/	/
Cc1ccc(C(CNS(=O)(=O)c2ccc(Br)cc2)N2CCN(C)CC2)cc1 (stereo not given)	-5.5	0.3	/	77.8*	0.7	-16.1	MPTP swell DR=13.3*;MPTP cs DR=>80
Cc1ccc(CN=Cc2[nH]c3ccc(Br)c(Cl)c3c2O)cc1	-4.7	-33.8	-16.0	69.1*	9.6	-1.6
COc1ccc(NC(=O)c2ccc(COCC(F)(F)F)cc2)cc1OC	0.0	-2.4	-6.7	-0.2	-0.6	/
O=C(Nc1ccc(Cl)cc1)Nc1nc(-c2ccccc2O)cs1	-5.9	26.1*	-5.4	98.8*	9.4	67.0*
Cc1ccc(-n2ncc3c(N4CCN(c5ccccc5)CC4)ncnc32)c(C)c1	-5.6	0.5	-8.6	51.4*	3.4	33.5*
COc1cccc(CN(C)C(=O)c2cc(COc3ccc4ncccc4c3)on2)c1	-6.5	0.8	1.1	97.4*	8.8	96.8*
CCC(C)NC(=O)CSc1ccc(Cl)cc1 (stereo not given)	-1.4	0.3	-13.3	0.8	-9.3	/
O=S(=O)(c1ccc(NC(=S)NCCc2ccccc2)cc1)N1CCOCC1	1.8	23.9*	-9.0	66.6*	3.1	85.1*
O=c1cc(-c2ccc([N+](=O)[O-])cc2)nc2cc(-c3ccc(F)cc3)[nH]n12	-2.6	7.3	-5.6	88.7*	44.4	-9.7	MPTP swell DR=>100;MPTP cs DR=27.7*
CCCC(=O)Nc1nnc(SCC)s1	-0.3	-15.5	-16.5	0.8	-12.1	/
COC(=O)NC1(C(=O)O)CCCC1	-2.4	0.8	-11.3	1.0	-4.1	/
CCCCC1CC(=O)NC1(C(=O)OCC)C(=O)OCC (stereo not given)	/	1.1	/	0.0	-4.8	/
COc1ccc(NC(=S)NC(=O)/C=C/c2cccs2)cc1	-6.1	-1.5	-24.6	3.5	0.5	/
O=C(CCSc1ccc(Cl)c(Cl)c1)NC12CC3CC(CC(C3)C1)C2	-2.2	-10.0	9.0	52.1*	21.0	45.1*
O=C(Nc1cccc(Cl)c1)Nc1nnc(-c2ccncc2)s1	-6.9	27.4*	-25.5	101.4*	4.2	55.1*
CN1CCN(c2c([N+](=O)[O-])cnc3ccccc23)CC1	0.4	2.4	/	0.3	-0.5	/
OCC1CCN(Cc2cn(Cc3ccccc3)nc2-c2cc3ccccc3o2)CC1	-4.4	-0.9	2.3	52.1*	-1.3	-19.6	MPTP swell DR=18*;MPTP cs DR=>80
Fc1cccc(NC(=S)NNc2c3ccccc3nc3ccccc23)c1	/	7.5	9.7	92.1*	1.2	46.3*
COC(=O)c1ccc(NC(=O)Nc2ccc([N+](=O)[O-])cc2)cc1	-4.9	34.0*	-4.4	94.5*	17.8	84.9*
COc1cccc(C(=O)Nc2ccc(NC(=O)Cc3ccccc3)cc2)c1	-0.6	7.6	-4.4	1.1	0.8	/
Cn1c(N=Nc2ccc(N3CCOCC3)cc2)[n+](C)c2ccccc21	/	-5.2	-4.6	81.2*	9.0	24.7*
COc1ccc(NC(=O)C2(C)CCN2C(=O)c2ccccc2CCc2ccccc2)cc1OC (stereo not given)	/	/	/	7.0	11.1	/
CC(C(=O)Nc1ccc(OCc2ccccc2)cc1)N1CCCC1 (stereo not given)	-4.2	-0.2	26.6	0.5	-1.2	/

Screening results deposited in PubChem BioAssay by Sanford-Burnham Center for Chemical Genomics.
